From PubChem BioAssay
The source made the active and inactive calls.

How the values were obtained:
[1] = small molecules captured by biotinylated probe aFSTL3 – biochemical, small-molecule microarray, fluorescence 635/667, stem cell growth factor project, primary screen (AID 1064); details: higher = more signal;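 further: measures binding of the biotinylated anti-FSTL3 antibody to printed compounds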
[2] = binders from COS7 lysate, DM2A8 probe, primary screen, torsin A project, cell lysate, small-molecule microarray, fluorescence 635/667 (AID 1065); details: higher = more signal, COS7 lysate expressing mutant human TOR1A
[3] = small molecules captured by biotinylated probe aFGF2 – biochemical, small-molecule microarray, fluorescence 635/667, stem cell growth factor project, primary screen (AID 1067); details: higher = more signal;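 further: measures binding of biotinylated aFGF2 protein to printed compounds on slides; z-score merges feature fluorescence and signal-to-noise across triplicate slides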
[4] = small molecules captured by biotinylated probe aFGF10 – biochemical, small-molecule microarray, fluorescence 635/667, stem cell growth factor project, primary screen (AID 1071); details: higher = more signal;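 further: score merges 667 nm spot intensity and signal to noise from triplicate slides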
[5] = target: Neurogenic locus notch homolog protein 2 (Homo sapiens) (UniProt Q04721); experiment: small molecules binding Notch2 protein – biochemical, small-molecule microarray, 635 nm fluorescence, stem cell growth factors, primary screen (AID 1073); details: higher = more signal
Neurogenic locus notch homolog protein 2 (Homo sapiens), sequence (Q04721 whole entry, looked up, canonical isoform): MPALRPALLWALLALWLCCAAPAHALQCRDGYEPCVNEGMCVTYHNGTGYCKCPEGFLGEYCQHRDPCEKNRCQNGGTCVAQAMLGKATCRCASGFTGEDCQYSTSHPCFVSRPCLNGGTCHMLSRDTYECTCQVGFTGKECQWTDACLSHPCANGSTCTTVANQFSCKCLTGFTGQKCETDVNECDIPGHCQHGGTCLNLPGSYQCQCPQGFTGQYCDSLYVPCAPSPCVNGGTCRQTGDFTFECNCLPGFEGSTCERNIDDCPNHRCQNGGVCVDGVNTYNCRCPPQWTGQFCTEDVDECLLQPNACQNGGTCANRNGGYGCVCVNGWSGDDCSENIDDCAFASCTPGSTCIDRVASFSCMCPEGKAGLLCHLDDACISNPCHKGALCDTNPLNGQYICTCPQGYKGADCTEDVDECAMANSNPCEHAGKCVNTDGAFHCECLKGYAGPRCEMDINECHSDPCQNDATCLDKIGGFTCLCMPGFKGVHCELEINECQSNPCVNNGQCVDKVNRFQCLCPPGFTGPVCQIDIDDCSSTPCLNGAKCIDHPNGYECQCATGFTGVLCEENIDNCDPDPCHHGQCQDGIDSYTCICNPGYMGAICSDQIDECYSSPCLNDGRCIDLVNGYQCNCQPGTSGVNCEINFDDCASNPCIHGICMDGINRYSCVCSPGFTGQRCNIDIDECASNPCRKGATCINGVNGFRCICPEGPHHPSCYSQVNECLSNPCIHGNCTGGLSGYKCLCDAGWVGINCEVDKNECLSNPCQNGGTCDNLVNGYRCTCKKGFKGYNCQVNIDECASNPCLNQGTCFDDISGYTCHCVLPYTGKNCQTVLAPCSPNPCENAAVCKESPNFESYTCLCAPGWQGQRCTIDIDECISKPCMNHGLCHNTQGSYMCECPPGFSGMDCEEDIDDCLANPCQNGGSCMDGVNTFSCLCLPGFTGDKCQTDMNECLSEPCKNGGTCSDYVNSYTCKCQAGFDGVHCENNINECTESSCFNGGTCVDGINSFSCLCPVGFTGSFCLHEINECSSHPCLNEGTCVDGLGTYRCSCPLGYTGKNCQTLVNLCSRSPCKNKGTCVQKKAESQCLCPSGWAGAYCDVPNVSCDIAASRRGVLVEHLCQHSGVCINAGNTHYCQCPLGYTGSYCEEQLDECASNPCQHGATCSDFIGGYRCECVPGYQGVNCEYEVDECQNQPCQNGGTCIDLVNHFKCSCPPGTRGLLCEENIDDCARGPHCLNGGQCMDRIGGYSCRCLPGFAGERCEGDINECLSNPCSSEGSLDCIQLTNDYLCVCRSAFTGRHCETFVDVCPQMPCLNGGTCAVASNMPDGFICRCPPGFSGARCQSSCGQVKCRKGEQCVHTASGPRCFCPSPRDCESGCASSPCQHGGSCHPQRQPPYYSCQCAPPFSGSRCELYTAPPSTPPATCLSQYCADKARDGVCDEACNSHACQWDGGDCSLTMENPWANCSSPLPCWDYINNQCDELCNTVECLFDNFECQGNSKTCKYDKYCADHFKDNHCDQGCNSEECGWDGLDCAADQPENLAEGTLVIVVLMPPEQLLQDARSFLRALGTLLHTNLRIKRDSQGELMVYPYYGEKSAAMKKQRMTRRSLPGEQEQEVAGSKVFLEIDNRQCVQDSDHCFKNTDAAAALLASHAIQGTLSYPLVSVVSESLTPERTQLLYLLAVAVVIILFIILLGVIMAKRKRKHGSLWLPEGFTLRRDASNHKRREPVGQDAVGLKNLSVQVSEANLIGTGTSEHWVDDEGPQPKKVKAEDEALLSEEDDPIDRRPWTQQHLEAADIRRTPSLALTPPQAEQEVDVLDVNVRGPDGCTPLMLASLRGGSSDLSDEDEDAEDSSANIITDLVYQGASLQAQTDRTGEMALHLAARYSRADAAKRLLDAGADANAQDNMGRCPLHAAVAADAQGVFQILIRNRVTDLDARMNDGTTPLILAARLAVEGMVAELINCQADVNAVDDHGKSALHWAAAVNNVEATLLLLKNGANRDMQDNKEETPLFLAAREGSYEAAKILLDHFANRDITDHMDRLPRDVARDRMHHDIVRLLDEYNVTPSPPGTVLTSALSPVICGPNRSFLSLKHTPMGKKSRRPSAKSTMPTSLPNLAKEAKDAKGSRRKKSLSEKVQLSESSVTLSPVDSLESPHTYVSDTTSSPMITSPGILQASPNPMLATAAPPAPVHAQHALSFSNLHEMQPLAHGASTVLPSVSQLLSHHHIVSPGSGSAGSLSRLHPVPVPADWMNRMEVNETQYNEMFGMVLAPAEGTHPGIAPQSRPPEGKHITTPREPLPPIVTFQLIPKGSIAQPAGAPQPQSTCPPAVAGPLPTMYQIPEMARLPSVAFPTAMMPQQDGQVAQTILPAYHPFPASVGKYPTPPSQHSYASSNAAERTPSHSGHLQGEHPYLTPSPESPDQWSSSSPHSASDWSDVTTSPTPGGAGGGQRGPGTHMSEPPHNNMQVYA

[6] = target: Pro-neuregulin-1, membrane-bound isoform (Homo sapiens) (UniProt Q02297); experiment: small molecules binding neuregulin-1 protein – biochemical, small-molecule microarray, fluorescence 635/667, psychiatric disease protein project, primary screen (AID 1075); details: NRG1 binding, 635 nm fluorescence, higher = more signal;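 further: score combines 667 nm spot fluorescence with signal to noise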
[7] = system: Neuregulin-1 EGF-like domain; experiment: small molecules binding NRG1 EGF domain – biochemical, small-molecule microarray, 635 nm fluorescence, primary screen (AID 1081); details: higher = more signal;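 further: binding of the protein to compounds printed on small-molecule microarray slides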
[8] = FRG1 expression reporter modulators in myotubes – cell-based, C2C12 myotubes, firefly/Renilla luciferase, luminescence, FRG1 inhibition for FSHD, primary screen (AID 1084); details: FRG1 promoter luciferase, higher = more signal, called active from +8 up or from −8 down
[9] = small molecules captured by biotinylated probe aFST – biochemical, small-molecule microarray, fluorescence 635/667, stem cell growth factor project, primary screen (AID 1086); details: higher = more signal;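 further: score merges 667 nm fluorescence with signal-to-noise of each printed compound spot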
[10] = binders of probe aHhip on microarray, primary screen, stem cell growth factor project, biochemical, small-molecule microarray, fluorescence 635/667 (AID 1087); details: higher = more signal;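 further: score merges spot fluorescence at 667nm with spot signal to noise ratio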
[11] = system: PRMT1 (protein arginine N-methyltransferase 1); experiment: small molecules binding arginine methyltransferase PRMT1 – biochemical, small-molecule microarray, 635 nm fluorescence, primary screen (AID 1088); details: higher = more signal;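 further: binding of Prmt1 protein to compounds spotted on small-molecule microarray slides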
[12] = growth effects on S. cerevisiae YJM789 – YJM789 clinical isolate, OD600, 24 h, basal, primary screen (AID 1089); details: higher = more signal, called active from +8 up or from −8 down;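 further: growth of clinical yeast isolate S. cerevisiae YJM 789 seeded 1000 cells per well; test concentration not given here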
[13] = S. pombe growth modifiers, basal conditions – strain 972, OD600, 24 h, no modulator, primary screen (AID 1090);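 further: basal condition with compound alone and no growth modifier present; test concentration not given here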; details: S. pombe 972 growth, higher = more signal, called active from +8 up or from −8 down
[14] = budding yeast growth modifiers under rapamycin – strain BY4716, OD600, 96 h, primary screen (AID 1091); further: test concentration not given here; details: S. cerevisiae BY4716 + rapamycin, higher = more signal, called active from +8 up or from −8 down
[15] = target: Torsin-1A-interacting protein 2 (Homo sapiens) (UniProt Q8NFQ8); experiment: small molecules binding lysate-expressed LULL1 – cell lysate, human LULL1 lysate, 635/667 nm fluorescence, primary screen (AID 1092); details: small-molecule microarray, hLULL1 lysate binding, 635 nm fluorescence; higher = more signal;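 further: probe is lysate of COS7 cells overexpressing human LULL1; score merges per-feature 667 nm fluorescence with signal-to-noise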
[16] = optical density change of DRC41 E. coli – strain DRC41, OD650, 24 h, E. coli filamentation project, primary screen (AID 1093);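 further: MC1000 strain lacking acrAB efflux and sulA so SOS filamentation is blocked; test concentration not given here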; details: E. coli DRC41 growth, higher = more signal, called active from +8 up or from −8 down
[17] = probe aLefty2 binding to arrayed compounds – biochemical, biotinylated probe, 635/667 nm fluorescence, primary screen (AID 1094); details: small-molecule microarray, higher = more signal;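 further: score merges spot fluorescence near 667 nm with spot signal-to-noise ratio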
[18] = system: Noggin (protein binding on small-molecule microarray); experiment: small molecules binding Noggin protein – biochemical, 635/667 nm fluorescence, primary screen (AID 1095); details: 635 nm fluorescence, higher = more signal;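 further: score merges 667 nm feature fluorescence with signal to noise over triplicate slides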
[19] = target: Neurogenic locus notch homolog protein 3 (Homo sapiens) (UniProt Q9UM47); experiment: small molecules binding NOTCH3 protein – biochemical, 635/667 nm fluorescence, primary screen (AID 1096); details: small-molecule microarray, 635 nm fluorescence, higher = more signal
Neurogenic locus notch homolog protein 3 (Homo sapiens), sequence (Q9UM47 whole entry, looked up): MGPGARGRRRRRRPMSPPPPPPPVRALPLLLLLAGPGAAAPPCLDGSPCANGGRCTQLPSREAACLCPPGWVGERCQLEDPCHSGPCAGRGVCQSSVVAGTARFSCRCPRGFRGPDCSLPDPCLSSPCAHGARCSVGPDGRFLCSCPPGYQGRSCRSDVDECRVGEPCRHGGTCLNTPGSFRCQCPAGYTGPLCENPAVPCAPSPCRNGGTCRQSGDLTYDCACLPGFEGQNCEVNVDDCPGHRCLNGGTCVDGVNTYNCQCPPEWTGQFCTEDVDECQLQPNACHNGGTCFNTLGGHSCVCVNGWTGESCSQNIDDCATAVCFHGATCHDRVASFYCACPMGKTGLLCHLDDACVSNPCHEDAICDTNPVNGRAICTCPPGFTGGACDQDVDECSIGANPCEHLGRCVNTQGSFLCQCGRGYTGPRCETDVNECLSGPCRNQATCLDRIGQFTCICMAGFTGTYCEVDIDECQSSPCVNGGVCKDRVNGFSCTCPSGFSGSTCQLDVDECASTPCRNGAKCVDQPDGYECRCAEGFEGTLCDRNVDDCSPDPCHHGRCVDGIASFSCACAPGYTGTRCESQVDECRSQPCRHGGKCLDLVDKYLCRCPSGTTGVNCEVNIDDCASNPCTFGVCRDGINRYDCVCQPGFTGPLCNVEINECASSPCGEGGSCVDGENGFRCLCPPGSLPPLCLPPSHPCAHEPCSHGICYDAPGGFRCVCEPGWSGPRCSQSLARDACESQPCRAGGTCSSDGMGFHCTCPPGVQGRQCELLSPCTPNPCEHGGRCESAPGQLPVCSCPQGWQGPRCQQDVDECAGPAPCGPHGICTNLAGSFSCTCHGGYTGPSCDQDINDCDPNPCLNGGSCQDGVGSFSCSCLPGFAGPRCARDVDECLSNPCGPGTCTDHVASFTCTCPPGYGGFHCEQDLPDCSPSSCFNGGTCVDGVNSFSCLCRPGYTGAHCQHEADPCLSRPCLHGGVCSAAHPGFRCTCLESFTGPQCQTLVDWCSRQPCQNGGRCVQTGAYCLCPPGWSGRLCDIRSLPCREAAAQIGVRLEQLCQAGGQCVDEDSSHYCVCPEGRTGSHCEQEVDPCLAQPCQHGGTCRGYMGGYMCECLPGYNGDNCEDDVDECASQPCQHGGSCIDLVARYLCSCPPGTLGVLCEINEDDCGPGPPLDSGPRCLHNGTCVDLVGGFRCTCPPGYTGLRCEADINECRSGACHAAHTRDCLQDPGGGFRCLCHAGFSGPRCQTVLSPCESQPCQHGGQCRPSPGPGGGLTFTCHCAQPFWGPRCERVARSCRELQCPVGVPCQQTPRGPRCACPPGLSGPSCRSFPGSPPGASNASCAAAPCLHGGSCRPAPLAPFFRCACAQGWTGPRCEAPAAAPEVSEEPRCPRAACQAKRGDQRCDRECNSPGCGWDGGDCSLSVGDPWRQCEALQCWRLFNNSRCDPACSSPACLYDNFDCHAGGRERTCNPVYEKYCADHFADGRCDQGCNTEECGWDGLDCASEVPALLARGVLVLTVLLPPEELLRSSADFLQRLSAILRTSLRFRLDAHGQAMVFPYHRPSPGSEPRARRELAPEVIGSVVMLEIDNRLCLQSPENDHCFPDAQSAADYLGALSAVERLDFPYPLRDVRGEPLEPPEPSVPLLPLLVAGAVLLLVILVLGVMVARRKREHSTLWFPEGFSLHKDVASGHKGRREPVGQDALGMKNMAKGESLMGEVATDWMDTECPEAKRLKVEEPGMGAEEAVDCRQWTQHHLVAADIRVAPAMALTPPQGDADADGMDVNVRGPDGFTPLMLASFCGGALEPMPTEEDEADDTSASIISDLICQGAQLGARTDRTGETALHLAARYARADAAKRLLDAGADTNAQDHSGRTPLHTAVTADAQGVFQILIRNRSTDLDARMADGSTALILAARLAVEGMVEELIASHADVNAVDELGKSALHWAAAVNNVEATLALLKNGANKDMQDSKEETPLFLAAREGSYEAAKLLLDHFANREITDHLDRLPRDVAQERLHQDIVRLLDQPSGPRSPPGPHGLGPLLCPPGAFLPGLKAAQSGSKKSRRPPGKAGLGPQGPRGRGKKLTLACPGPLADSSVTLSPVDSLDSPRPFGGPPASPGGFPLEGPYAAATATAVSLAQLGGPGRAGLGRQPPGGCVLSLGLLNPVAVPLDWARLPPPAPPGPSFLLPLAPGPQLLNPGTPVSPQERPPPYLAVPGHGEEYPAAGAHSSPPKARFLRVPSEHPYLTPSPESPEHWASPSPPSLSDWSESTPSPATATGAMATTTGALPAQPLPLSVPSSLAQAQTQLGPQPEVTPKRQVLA

[20] = probe aEGFR binding to arrayed compounds – biochemical, biotinylated probe, 635/667 nm fluorescence, primary screen (AID 1097); details: small-molecule microarray, higher = more signal;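 further: probe is a biotinylated anti-EGFR antibody binding compounds printed on slides; score combines fluorescence near 667 nm and signal to noise of each spot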

SMILES | composite z-score [1] | composite z-score [2] | composite z-score [3] | composite z-score [4] | composite z-score [5] | composite z-score [6] | composite z-score [7] | z-score [8] | composite z-score [9] | composite z-score [10] | composite z-score [11] | z-score [12] | z-score [13] | z-score [14] | composite z-score [15] | z-score [16] | composite z-score [17] | composite z-score [18] | composite z-score [19] | composite z-score [20]
C=CC(CO)NC(=O)OCC1c2ccccc2-c2ccccc21 (stereo not given) | -0.165 | 0.96 | -0.178 | 0.282 | 0.342 | 0.147 | 0.256 | -0.113 (inactive) | 0.0613 | -0.217 | -0.341 | -1.2 (inactive) | -0.0715 (inactive) | -0.29 (inactive) | -0.652 | -0.77 (inactive) | -0.145 | 0.497 | 0.493 | -0.0192
COc1ccc([Si](C)(C)[C@H]2[C@H](CCn3cc([C@H](O)c4ccccc4)nn3)O[C@@]3(C(=O)N(C)c4c(Br)cc(C)cc43)[C@@H]2C)cc1 | -0.0258 | 0.48 | -0.113 | -0.327 | -0.442 | 0.218 | 0.881 | -0.905 (inactive) | -0.438 | -0.0994 | 0.661 | 0.31 (inactive) | 0.467 (inactive) | 1.34 (inactive) | -0.168 | 0.832 (inactive) | -0.138 | 1.96 | -0.615 | -0.179
CC(C)N1CC=CC23O[C@@H]4C=CCCOC(=O)C4[C@H]2C(=O)N(CCCCCO)[C@@H]3C1=O (stereo not given in full) | -0.0451 | -1.06 | -0.103 | 0.279 | -0.905 | 1.93 | 1.21 | -0.928 (inactive) | -0.352 | -0.353 | 0.08 | -0.0489 (inactive) | -0.0017 (inactive) | -0.569 (inactive) | 0.988 | 0.447 (inactive) | -0.242 | 0.154 | -0.23 | -0.236
CCCCN1CC=CC23O[C@@H]4/C=C\CCC(C)OC(=O)C4[C@H]2C(=O)N(C(C)CO)[C@@H]3C1=O (stereo not given in full) | -0.126 | -0.248 | -0.164 | -0.0863 | -0.831 | -1 | 0.331 | -0.3 (inactive) | -0.536 | 0.0373 | -1.58 | 0.324 (inactive) | -0.944 (inactive) | 0.316 (inactive) | -1.13 | -0.182 (inactive) | -0.317 | -0.422 | -0.878 | -0.401
COC(=O)[C@@]1(Cc2ccccc2CN=[N+]=[N-])COC(c2ccc(OCCCO)cc2)=N1 | 1.28 | -1.34 | -0.245 | -0.565 | -1.79 | 0.305 | 0.62 | -0.988 (inactive) | -0.575 | -0.137 | 1.26 | -1.38 (inactive) | -6.67 (inactive) | -1.9 (inactive) | 3.04 | 0.441 (inactive) | 0.175 | -1.69 | -1.25 | -0.442
CCOC(=O)C[C@H]1[C@H](OC(=O)c2ccc(-c3ccccc3)cc2)[C@@H](NC(=O)c2ccc3ccccc3c2)c2cc(OCCCO)ccc2N1C(=O)c1ccccc1 | -0.211 | -0.0761 | -0.0692 | 0.557 | 0.736 | -0.0077 | 0.627 | -0.182 (inactive) | 0.412 | -0.0115 | 0.712 | 0.806 (inactive) | 1.17 (inactive) | 1.26 (inactive) | 1.69 | -1.1 (inactive) | -0.141 | 0.382 | 0.842 | 0.0914
Cc1ccc(S[C@]2(C(=O)NCC(F)(F)F)CC(=O)N(C3CCCCC3)[C@@H]2c2ccc(CO)cc2)cc1 | 0.169 | 0.148 | -0.129 | 0.116 | -0.426 | 1.66 | 0.631 | -2.21 (inactive) | 0.387 | -0.271 | 1.28 | 0.565 (inactive) | -0.211 (inactive) | -0.0121 (inactive) | 2.9 | 0.471 (inactive) | 0.0078 | -0.461 | -0.107 | -0.194
COCCOC(=O)N1C(=O)[C@@]2(c3cc(C#CCCO)ccc31)[C@H](C(=O)N1CCN(c3ncccn3)CC1)[C@H]1C(=O)O[C@H](c3ccccc3)[C@H](c3ccccc3)N1[C@@H]2c1ccc(O)cc1 | -0.782 | 0.219 | 0.0243 | 0.534 | 0.376 | 0.926 | 1.24 | -1.3 (inactive) | -0.3 | -0.367 | 1.54 | 0.114 (inactive) | -0.161 (inactive) | 1.63 (inactive) | 2.04 | 1.49 (inactive) | -0.299 | 0.865 | 0.945 | -0.219
COCCOC(=O)N1C(=O)[C@@]2(c3cc(C#CC4(O)CCCCCC4)ccc31)[C@H](C(=O)N1CCc3cc(OC)c(OC)cc3C1)[C@H]1C(=O)O[C@H](c3ccccc3)[C@H](c3ccccc3)N1[C@@H]2c1ccc(O)cc1 | -0.277 | 2.26 | -0.01 | 0.68 | 1.51 | 0.156 | 1.16 | -0.877 (inactive) | 0.101 | -0.0618 | 1.54 | 0.449 (inactive) | -0.929 (inactive) | 1.7 (inactive) | 2.96 | 1.55 (inactive) | -0.0699 | 1.44 | 1.05 | 1.04
COc1cc(OC)c(C(O)C2C=CC3C(=O)N(c4ccccc4)C(=O)C3N2Nc2ccccc2F)cc1Br (stereo not given) | 0.0776 | 0.948 | 0.0619 | 0.61 | 1.44 | 1.74 | 1.25 | 0.0172 (inactive) | 1.53 | -0.0088 | 1.58 | 0.0228 (inactive) | 1.77 (inactive) | 0.511 (inactive) | 3.44 | -1.36 (inactive) | 0.0235 | 0.662 | 1.03 | -0.0531
